From PubChem BioAssay (EPA / NIEHS) come the findings set out here.

Each structure is given as a SMILES string. Several values for one entry are separate records, joined by “and”; a condition that tells them apart may be missing. Equal values may be shown once. Records with an inconclusive call do not appear. Some compounds were tested as several samples or in several runs, with calls that do not always agree. Activity calls are given as the source filed them. How the source made its calls, unless noted: active means hit-call score of the fitted dose curve at least 0.9, where 1 is the maximum; inactive means score below 0.9.

A short description of assay [1]: ACEA_ER_80hr: ACEA Biosciences xCELLigence Real-Time Cell Analysis on Estrogen Receptor Agonism for Proliferation (AID 2282667; active means hit-call score of the fitted dose curve at least 0.9, where 1 is the maximum). Conditions: T47D proliferation, impedance (xCELLigence), 80 h. The method in brief: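 T-47D cells monitored by electrical impedance (xCELLigence) with compound present throughout; 80 h timepoint, positive-direction fitting versus DMSO. Eight-point 1:4 dilutions from 100 uM final, duplicate plates.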

Assay [2] can be described thus: APR_HepG2_CellCycleArrest_24hr: Apredica 24-hour HepG2 Assay for Cell Cycle Arrest (AID 2282905).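 Further: cell cycle arrest scored as ratio of 2N to 4N nuclear DNA content.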 As to conditions: imaging, actives raise or lower the signal. The method in brief: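 Cell cycle arrest is scored from nuclear DNA content measured by high-content imaging of Hoechst 33342-stained HepG2 cells following 24-hour treatment at ten concentrations up to 200 uM, with DMSO as baseline.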

The nature of assay [3]: APR_HepG2_NuclearSize_24hr: Apredica 24-hour HepG2 Assay for Nuclear Size (AID 2282907). As to conditions: high-content imaging, actives raise or lower the signal. The method, boiled down:
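Compounds in DMSO (final 0.5%) were added to human HepG2 hepatoma cells at ten concentrations up to 200 uM for 24 hr. Fixed nuclei were stained with Hoechst 33342, and nuclear diameter was quantified from automated images.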

Assay [4] can be described thus: APR_HepG2_CellLoss_24hr: Apredica 24-hour HepG2 Assay for Cell Loss (AID 2282908).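 On AC50: fit in both directions so a hit may be cell loss or gain.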 As to conditions: high-content imaging. The method, boiled down:
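Cell number is quantified by fluorescence imaging of Hoechst 33342-stained nuclei following dosing at 0.39–200 uM in 0.5% DMSO. Curves are fitted in both directions from the DMSO baseline.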

A short description of assay [5]: APR_HepG2_MicrotubuleCSK_24hr: Apredica 24-hour HepG2 Assay for Microtubule CSK Stabilty (AID 2282909). Conditions: HepG2 microtubule cytoskeleton imaging, actives raise or lower the signal. The method in brief: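 Steps: dose HepG2 for 24 h (0.39–200 uM, 0.5% DMSO); fix 30 min in 3.7% formaldehyde at room temperature; permeabilize; stain alpha-tubulin 60 min; image microtubule cytoskeleton at 20x. Signal change fitted in both directions relative to DMSO.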

The nature of assay [6]: APR_HepG2_MitoticArrest_24hr: Apredica 24-hour HepG2 Assay for Mitotic Arrest (AID 2282910). As to conditions: high-content imaging, actives raise or lower the signal. The method in brief:
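Compounds are dosed onto HepG2 cells across ten concentrations up to 200 uM for 24 hr. Cells are then fixed in 3.7% formaldehyde, permeabilised, and labelled for phospho-histone H3 and nuclei; images are scored by cell cycle analysis and fitted bidirectionally relative to DMSO.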

A short description of assay [7]: APR_HepG2_MitoMembPot_24hr: Apredica 24-hour HepG2 Assay for Mitochondrial Membrane Potential (AID 2282911). As to conditions: imaging, actives raise or lower the signal. The method in brief: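 HepG2 cells exposed 24 h to 0.39–200 uM compounds in duplicate, 0.5% v/v DMSO final. MitoTracker Red CMXRos 250 nM loaded 30 min before formaldehyde fixation; high-content imaging at 20x, bidirectional fit versus DMSO.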

Assay [8] can be described thus: APR_HepG2_MitoMass_24hr: Apredica 24-hour HepG2 Assay for Mitochondrial Mass (AID 2282912). As to conditions: high-content imaging, actives raise or lower the signal. The method in brief:
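The liver line HepG2 was dosed in duplicate across a 0.39–200 uM series, with final DMSO held at 0.5% v/v, and harvested at 24 hr. High-content imaging measured mitochondrial dye staining.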

Assay [9] is described as follows: APR_HepG2_p53Act_24hr: Apredica 24-hour HepG2 Assay for p53 Activation (AID 2282913).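 Further: p53 protein immunofluorescence averaged per cell in HepG2 with Hoechst nuclei.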 Conditions: high-content imaging, actives raise or lower the signal. The method, boiled down: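 HepG2 cells exposed 24 h to compounds at 0.39–200 uM in duplicate, 0.5% v/v DMSO final; fixed, permeabilized, stained with anti-p53 antibody and Hoechst 33342; fluorescence imaging; bidirectional curve fit versus DMSO.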

Assay [10] is described as follows: APR_HepG2_CellCycleArrest_72hr: Apredica 72-hour HepG2 Assay for Cell Cycle Arrest (AID 2282914). As to conditions: high-content imaging, actives raise or lower the signal. The method, boiled down: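 HepG2 cells exposed 72 h in duplicate to 0.39–200 uM compound, 0.5% DMSO final. Formaldehyde-fixed, Hoechst 33342-stained nuclei imaged at 20x, six fields per well; DNA content per valid cell quantified by cell-cycle image analysis, bidirectional fit versus DMSO.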

Assay [11] can be described thus: APR_HepG2_CellLoss_72hr: Apredica 72-hour HepG2 Assay for Cell Loss (AID 2282915). Conditions: high-content imaging. The method, boiled down:
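Cell number comes from Hoechst 33342-labelled nuclei, imaged at 20x after 3.7% formaldehyde fixation. Dosing was 0.39–200 uM, ten concentrations in duplicate, 0.5% DMSO final, for 72 h. Bidirectional fit relative to DMSO baseline.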

The nature of assay [12]: APR_HepG2_P-H2AX_72hr: Apredica 72-hour HepG2 Assay for H2AX Phosphorylation (AID 2282916).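 Further: phospho-histone H2A.x immunostain intensity per cell marking DNA damage.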 Conditions: imaging, actives raise or lower the signal. The method, boiled down: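 Following 72 hr treatment with 0.39–200 uM compound, HepG2 cells were formaldehyde-fixed, permeabilized and stained for phospho-H2A.x; signal was measured by high-content imaging and fitted bidirectionally against DMSO controls.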

Assay [13] in a line: APR_HepG2_MitoMembPot_72hr: Apredica 72-hour HepG2 Assay for Mitochondrial Membrane Potential (AID 2282917). As to conditions: imaging, actives raise or lower the signal. The method in brief:
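Membrane potential read by MitoTracker Red CMXRos (250 nM, 30 min, pre-fixation) fluorescence imaging of HepG2 after 72 hr exposure. Ten concentrations, 0.39–200 uM, duplicate wells, 0.5% DMSO; fitted in both directions against DMSO baseline.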

Assay [14] in a line: APR_HepG2_MitoticArrest_72hr: Apredica 72-hour HepG2 Assay for Mitotic Arrest (AID 2282918). As to conditions: high-content imaging, actives raise or lower the signal. The method, boiled down: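 HepG2 cells treated 72 h at 0.39–200 uM, 0.5% DMSO final; formaldehyde-fixed, stained with Hoechst 33342 and phospho-histone H3 antibody, imaged by high-content fluorescence; bidirectional fit versus DMSO.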

The nature of assay [15]: APR_HepG2_MicrotubuleCSK_72hr: Apredica 72-hour HepG2 Assay for Microtubule CSK Stabilty (AID 2282919). Conditions: HepG2 microtubule cytoskeleton, high-content imaging, actives raise or lower the signal. The method, boiled down:
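Read-out is tubulin fluorescence intensity from high-content imaging of HepG2 cells, with nuclei identified by Hoechst 33342. Treatment lasts 72 h at 0.39–200 uM, and curves are fitted bidirectionally against the DMSO negative control.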

Assay [16] can be described thus: APR_HepG2_P-H2AX_24hr: Apredica 24-hour HepG2 Assay for H2AX Phosphorylation (AID 2282920). Conditions: high-content imaging, actives raise or lower the signal. The method in brief:
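HepG2 cells dosed 24 h at 0.39–200 uM (10 points, duplicate, 0.5% DMSO final). Formaldehyde-fixed and permeabilized, then immunostained for phospho-H2A.x with Hoechst. Fluorescence quantified by high-content imaging, fitted bidirectionally versus DMSO.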

Assay [17] can be described thus: APR_HepG2_StressKinase_72hr: Apredica 72-hour HepG2 Assay for Stress Kinase (AID 2282921). As to conditions: HepG2 stress kinase (phospho-c-Jun) imaging, actives raise or lower the signal. The method in brief:
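Fluorescence intensity of Cy3-tagged anti-phospho-c-Jun antibody, quantified per cell from Hoechst-defined nuclei across six images per well, served as the read-out following 72 h exposure (0.39–200 uM, 0.5% v/v DMSO).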

Assay [18] in a line: APR_HepG2_p53Act_72hr: Apredica 72-hour HepG2 Assay for p53 Activation (AID 2282923).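 Further: average cellular p53 protein immunofluorescence intensity in HepG2 cells.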 As to conditions: high-content imaging, actives raise or lower the signal. The method, boiled down: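 HepG2 monolayers receive test compounds in duplicate at ten concentrations (0.39 through 200 uM) for 72 hr. They are then formaldehyde-fixed, antibody-labelled for p53, Hoechst-stained and imaged, with activity fitted bidirectionally versus DMSO.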

A short description of assay [19]: APR_HepG2_MitoMass_72hr: Apredica 72-hour HepG2 Assay for Mitochondrial Mass (AID 2282924).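 Further: MitoTracker Red CMXRos stain intensity per cell imaged as mitochondrial mass.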 As to conditions: high-content imaging, actives raise or lower the signal. The method in brief: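 HepG2, 72 hr cmpd, 10 conc 0.39–200 uM in dup, DMSO 0.5% v/v. MitoTracker Red CMXRos 250 nM 30 min pre-fix; formaldehyde 3.7% fix 30 min RT. HCS imaging, gain/loss fit vs DMSO.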

The nature of assay [20]: APR_HepG2_StressKinase_24hr: Apredica 24-hour HepG2 Assay for Stress Kinase (AID 2282922). As to conditions: HepG2 stress kinase (phospho-c-Jun) imaging, actives raise or lower the signal. The method, boiled down: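 HepG2, 24 hr dosing, 0.39–200 uM in duplicate, 0.5% DMSO; formaldehyde fix (3.7%), 0.5% Triton X-100; anti-phospho-c-Jun + Cy3 secondary, Hoechst counterstain; ArrayScan imaging; bidirectional curve fit vs DMSO baseline.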

Turning to `Cc1ccc(S(=O)(=O)O)c(C)c1`, in assay [1], the molecule was classed as inactive.

Consider `CC(C)(C)c1cccc(C(C)(C)C)c1O`, for which the call in assay [1], in [2], in [3], in [5], in assay [6] and in assay [12] was inactive. For the same molecule, the call in [14], in [15], in [17], in assay [18] and in [19] was inactive. The AC50 in [4] is 111 µM (active); in assay [7], 110 µM (active); in [8] it was 96.1 µM (active); in [9], 100 µM (active); in assay [10], 112 µM (active); in assay [11] it was 113 µM (active). Besides, the AC50 in assay [13] was 100 µM (active); in assay [16], 57.3 µM (active).

Consider `O=C1OC2(c3ccccc31)c1cc(Br)c(O)c(Br)c1Oc1c2cc(Br)c(O)c1Br`, for which, in assay [1], the AC50 is 20500 nM (active) and the molecule was called inactive.

On to `C[C@@H]1C[C@H]2[C@@H]3CCC4=CC(=O)C=C[C@]4(C)[C@@]3(F)[C@@H](O)C[C@]2(C)[C@@]1(O)C(=O)COP(=O)(O)O`, for which the AC50 in assay [1] is 685 nM (active); in assay [3], 9.81 µM (active); in assay [4], 15.4 µM (active); in [6], 1.76 µM (active); in assay [7] it was 37.7 µM (active); in assay [8] it was 2.64 µM (active). Besides, the half-maximal activity concentration (AC50) in [9] is 27.5 µM (active); in assay [10], 94 µM (active); in [11], 6.32 µM (active); in [12], 1.09 µM (active); in assay [13] it was 45.1 µM (active); in assay [14] it was 1.12 µM (active). The AC50 in assay [16] is 16 µM (active); in assay [18], 1.45 µM (active); in [19], 5.23 µM (active). The call in [1], in [2], in assay [15], in [17] and in assay [20] was inactive.

For the molecule `OC1CCC(C2CCCCC2)CC1` (stereo not drawn), the call in assay [1], in [2], in assay [3], in assay [4], in [5] and in assay [6] was inactive. Besides, the call in [7], in [8], in assay [9], in assay [10], in assay [11] and in assay [12] was inactive. Besides, the molecule was called inactive in assay [13], in [14], in assay [15], in assay [16], in [17] and in [18]. Also, the result in assay [19] was inactive.

Turning to `NC(=O)N(O)[C@@H]1C=C[C@H](Oc2cccc(Oc3ccc(F)cc3)c2)C1`, the molecule was classed as inactive in assay [1], in assay [2], in assay [3], in assay [6], in assay [8] and in assay [10]. Further, the call in [12], in assay [13], in assay [15], in assay [17], in assay [18] and in assay [19] was inactive. Besides, the AC50 in assay [4] is 107 µM (active); in assay [5], 93 µM (active); in assay [7] it was 32.9 µM (active); in assay [9] it was 105 µM (active); in assay [11] it was 94.7 µM (active); in assay [14], 85.4 µM (active). The concentration at half-maximal activity (AC50) in [16] was 103 µM (active).

`CCC(=C(c1ccc(O)cc1)c1ccc(OCCN(C)C)cc1)c1ccccc1`: the AC50 in assay [1] is 2.29 nM (active). The molecule was called inactive in assay [1], in assay [2], in assay [3], in [4], in [6] and in assay [7]. The call in assay [8], in assay [10], in assay [11], in assay [12], in assay [13] and in assay [14] was inactive. Besides, the outcome in [15], in assay [16], in [17], in assay [20] and in assay [19] was inactive.

Consider `CCCCCCCCCCCCCC[N+](C)(C)C`, for which the AC50 in assay [1] was 128 nM (active) and 101 nM (active).

Consider `Cc1cc(CCN2CCN(c3nsc4ccccc34)CC2)cc2c1NC(=O)CC2(C)C`, for which the molecule was called inactive in assay [1], in assay [2], in assay [3], in [5], in assay [7] and in [10]. The molecule was classed as inactive in [13] and in assay [17]. Besides, the AC50 in [4] was 28.6 µM (active); in [6], 15.7 µM (active); in assay [8] it was 22.2 µM (active); in [9] it was 18.2 µM (active); in [11], 30.9 µM (active); in assay [12] it was 11.2 µM (active). In addition, the AC50 in assay [14] was 39.7 µM (active); in assay [15], 37.6 µM (active); in assay [16] it was 22 µM (active); in assay [18], 33.8 µM (active); in assay [19], 29 µM (active).

By AC50 is commonly meant the concentration at which the activity in the assay is half-maximal.
